The record followed here is PubChem BioAssay (Tox21).

The structures appear in SMILES notation. Unmarked numbers belong to inactive results. Results filed as inconclusive are left out. Calls of active or inactive are those of the source. The call rests on the fitted dose curve.

Assay [1] deals with Acetylcholinesterase (Homo sapiens) (UniProt P22303). The experiment in a line: Acetylcholinesterase (AChE) small molecule antagonists: colormetric cell-based qHTS assay (AID 1347395). Further: nearly all actives have a fitted effect of over 30% in size. Further: potency means the concentration at half of the fitted maximal effect. The essentials: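 Endogenous AChE of human neuroblastoma SH-SY5Y cells was measured with an Ellman-type DTNB/acetylthiocholine mix. Compound pretreatment lasted 30 min at 37 C; substrate reaction ran 90 min at 37 C.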
Chain of Acetylcholinesterase (Homo sapiens) (P22303 whole entry, looked up): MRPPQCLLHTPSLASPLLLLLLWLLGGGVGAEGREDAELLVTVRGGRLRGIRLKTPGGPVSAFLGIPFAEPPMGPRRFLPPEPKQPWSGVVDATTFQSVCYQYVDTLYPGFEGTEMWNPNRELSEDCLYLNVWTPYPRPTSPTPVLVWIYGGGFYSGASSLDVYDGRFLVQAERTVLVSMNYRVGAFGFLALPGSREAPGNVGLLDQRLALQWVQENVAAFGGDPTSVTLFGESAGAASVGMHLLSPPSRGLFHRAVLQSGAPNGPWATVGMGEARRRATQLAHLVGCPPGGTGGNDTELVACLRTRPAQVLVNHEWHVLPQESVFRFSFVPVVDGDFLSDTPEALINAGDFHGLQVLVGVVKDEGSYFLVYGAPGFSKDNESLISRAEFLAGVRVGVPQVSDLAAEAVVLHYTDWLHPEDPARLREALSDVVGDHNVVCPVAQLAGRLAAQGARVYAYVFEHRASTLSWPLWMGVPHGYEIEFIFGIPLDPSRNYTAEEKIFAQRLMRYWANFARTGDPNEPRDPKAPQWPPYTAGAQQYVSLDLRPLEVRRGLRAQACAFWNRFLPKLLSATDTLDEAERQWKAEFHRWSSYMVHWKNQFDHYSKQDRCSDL
(qHTS replaces the single test concentration by a dilution series.)

Assay [2] has the same target. Put plainly: Acetylcholinesterase (AChE) small molecule antagonists: enzyme-based qHTS assay (AID 1347397). Further: nearly all actives have a fitted effect of over 55% in size. Further: potency means the concentration at half of the fitted maximal effect. To be noted: Potency: AChE enzyme activity inhibition; outcome: AChE enzyme activity inhibition. In outline:
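Tox21 library chemicals are tested in qHTS format against recombinant human AChE. The enzyme, dispensed at 50 mU/mL, sits with compound for 30 min at room temperature. A DTNB–acetylthiocholine cocktail follows, and colour is read after 10 min.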

Assay [3] shares this target. The experiment in a line: Acetylcholinesterase (AChE) small molecule antagonists: fluorescence cell-based qHTS assay (AID 1347398). Further: nearly all actives have a fitted effect of over 50% in size. Further: potency means the concentration at half of the fitted maximal effect. To be noted: Potency: AChE activity; outcome: AChE activity. The essentials:
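Cellular AChE inhibition: SH-SY5Y cells treated with test chemical for 30 min at 37 C, then acetylthiocholine hydrolysis followed over 40 min at room temperature via thiocholine-reactive Thiolite Green fluorescence (490/520 nm).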

For assay [4] the target is unchanged. Put plainly: Acetylcholinesterase (AChE) small molecule antagonists: enzyme-based qHTS assay with human liver microsomes (AID 1347399). Further: nearly all actives have a fitted effect of over 60% in size. To be noted: Potency: qHTS inhibition; outcome: qHTS inhibition. In outline: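 Recombinant human AChE (50 mU/mL in the enzyme mix) and human liver microsomes (0.25 mg/mL final) were preincubated with compound and NADPH (0.25 mg/mL final) for 30 min at 37 C. Acetylthiocholine/DTNB was then added; thiocholine was read colorimetrically after 10 min at room temperature.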

Consider `Cc1ccc(N(C)C)cc1`, for which the Potency result in assay [1], in assay [2], in assay [3] and in assay [4] was “inactive” throughout.

Consider `COc1cccc2c1C(=O)c1c(O)c3c(c(O)c1C2=O)C[C@@](O)(C(=O)CO)C[C@@H]3O[C@H]1C[C@H](N)[C@H](O)[C@H](C)O1`, for which, in assay [1], the Potency was 8.71 µM (active). Further, the Potency result in assay [2], in assay [3] and in assay [4] was “inactive” throughout.

For the compound `CC(=O)C(=O)CC(C)C`, the Potency result in assay [1], in assay [2], in assay [3] and in assay [4] was “inactive” throughout.

As for `C[C@]12CC[C@@H]3c4ccc(O)cc4CC[C@H]3[C@@H]1C[C@@H](O)[C@@H]2O`, the Potency entry in assay [1], in assay [2], in assay [3] and in assay [4] was “inactive” throughout.

On to `CCOC(=O)C1=NN(c2ccccc2)C(=O)C1`, for which the Potency entry in assay [1], in assay [2], in assay [3] and in assay [4] was “inactive” throughout.

Regarding `CC(CCC(=O)O)C(=O)O` (stereo not given), the Potency result in assay [1], in assay [2], in assay [3] and in assay [4] was “inactive” throughout.

As to `CC1(C)Oc2ccc(C#N)cc2[C@@H](N2CCCC2=O)[C@@H]1O`, the Potency result in assay [1], in assay [2], in assay [3] and in assay [4] was “inactive” in each case.

For `C=CC(C)CCC=C(C)C` (stereo not given), the Potency result in assay [1], in assay [2], in assay [3] and in assay [4] was “inactive” throughout.

Turning to `COC(=O)CCCCC(CCSS/C(CCO)=C(\C)N(C=O)Cc1cnc(C)nc1N)SC(C)=O` (stereo not given), the Potency entry in assay [1], in assay [2], in assay [3] and in assay [4] was “inactive” each time.

Take `OC(CCN1CCCCC1)(c1ccccc1)C1CCCCC1` (stereo not given): the outcome in assay [1], in assay [2], in assay [3] and in assay [4] was inactive.

As to `CC(C)(C(=O)c1cccnc1)c1cccnc1`, the Potency entry in assay [1], in assay [2], in assay [3] and in assay [4] was “inactive” in each case.

Consider `C=CCNc1nc(NCC=C)nc(N2CCN(C(c3ccc(F)cc3)c3ccc(F)cc3)CC2)n1`, for which the compound was classed as inactive in assay [1], in assay [2], in assay [3] and in assay [4].

Consider `O=C1C(c2[nH]c3ccccc3c2O)=Nc2ccccc21`, for which the Potency entry in assay [1], in assay [2], in assay [3] and in assay [4] was “inactive” each time.

In the case of `CC(C)NNC(=O)c1ccncc1`, the Potency entry in assay [1], in assay [2], in assay [3] and in assay [4] was “inactive” throughout.

For the compound `C=CCOC(=O)CC(C)C`, the Potency entry in assay [1], in assay [2], in assay [3] and in assay [4] was “inactive” each time.

For the compound `CC(CCc1ccc(O)cc1)NCCc1ccc(O)c(O)c1` (stereo not given), the Potency result in assay [1], in assay [2], in assay [3] and in assay [4] was “inactive” in each case.

For the compound `O=C(O)CS`, the Potency result in assay [1], in assay [2], in assay [3] and in assay [4] was “inactive” throughout.

With `Cn1c(=O)[nH]c2ncn(C)c2c1=O`, the Potency entry in assay [1], in assay [2], in assay [3] and in assay [4] was “inactive” throughout.

In the case of `CC(C)Cc1ccc(CC(=O)O)cc1`, the Potency result in assay [1], in assay [2], in assay [3] and in assay [4] was “inactive” each time.

In the case of `CCCC(=O)OC`, the Potency entry in assay [1], in assay [2], in assay [3] and in assay [4] was “inactive” in each case.

`C1CN(CCOCCN2CCOCC2)CCO1`: the Potency entry in assay [1], in assay [2], in assay [3] and in assay [4] was “inactive” in each case.

For the compound `CC(=O)O[C@]1(C(C)=O)CC[C@H]2[C@@H]3C=C(C)C4=CC(=O)CC[C@]4(C)[C@H]3CC[C@@]21C`, the Potency entry in assay [1], in assay [2], in assay [3] and in assay [4] was “inactive” throughout.

In the case of `CCCCNC(=O)NS(=O)(=O)c1ccc(N)cc1`, the Potency entry in assay [1], in assay [2], in assay [3] and in assay [4] was “inactive” throughout.

`CC(C)CC(=O)C1C(=O)c2ccccc2C1=O`: the Potency entry in assay [1], in assay [2], in assay [3] and in assay [4] was “inactive” each time.

For `C=C1C(=C/C=C2\CCC[C@]3(C)[C@@H]([C@H](C)/C=C/[C@@H](O)C4CC4)CC[C@@H]23)C[C@@H](O)C[C@@H]1O`, the Potency entry in assay [1], in assay [2], in assay [3] and in assay [4] was “inactive” in each case.

Take `CC(O)(c1ccc(Cl)cc1)c1ccc(Cl)cc1`: the Potency entry in assay [1], in assay [2], in assay [3] and in assay [4] was “inactive” throughout.

For `COc1cc([C@H]2Oc3cc([C@H]4Oc5cc(O)cc(O)c5C(=O)[C@@H]4O)ccc3O[C@@H]2CO)ccc1O`, the Potency entry in assay [1], in assay [2], in assay [3] and in assay [4] was “inactive” in each case.

For `NS(=O)(=O)c1cc2c(cc1Cl)NCNS2(=O)=O`, the Potency result in assay [1], in assay [2], in assay [3] and in assay [4] was “inactive” throughout.

`COC(=O)/C=C\C(=O)OC`: the Potency result in assay [1], in assay [2], in assay [3] and in assay [4] was “inactive” in each case.

Turning to `CCCCCCCCCCCCOCCOCCOCCOCCOCCOCCOCCOCCOCCO`, the Potency result in assay [1], in assay [2], in assay [3] and in assay [4] was “inactive” each time.

As for `COc1cc(NC(=O)CC(C)=O)c(OC)cc1Cl`, the Potency entry in assay [1], in assay [2], in assay [3] and in assay [4] was “inactive” each time.

Regarding `CCN1CCCC1CN` (stereo not given), the Potency entry in assay [1], in assay [2], in assay [3] and in assay [4] was “inactive” each time.

With `Cc1cc(C)c(C)cc1C`, the Potency result in assay [1], in assay [2], in assay [3] and in assay [4] was “inactive” throughout.

For `O=C(Cl)c1cc(Cl)cc(Cl)c1`, the Potency entry in assay [1], in assay [2], in assay [3] and in assay [4] was “inactive” throughout.

Consider `Cc1ccc(S(=O)(=O)N=C=O)cc1`, for which the Potency result in assay [1], in assay [2], in assay [3] and in assay [4] was “inactive” each time.

Consider `c1cc(C(c2ccc(OCC3CO3)cc2)c2ccc(OCC3CO3)cc2)ccc1OCC1CO1` (stereo not given), for which the Potency result in assay [1], in assay [2], in assay [3] and in assay [4] was “inactive” in each case.

In the case of `CCCC(C)CCC(C)=O` (stereo not given), the Potency result in assay [1], in assay [2], in assay [3] and in assay [4] was “inactive” throughout.

Regarding `CC(=O)N1CCN(c2ccc(O)cc2)CC1`, the Potency result in assay [1], in assay [2], in assay [3] and in assay [4] was “inactive” throughout.

Regarding `CC(C)=CCOC(=O)c1ccccc1`, the Potency result in assay [1], in assay [2], in assay [3] and in assay [4] was “inactive” each time.

In the case of `CC(=O)Nc1ccc(C(=O)CCl)cc1`, the Potency entry in assay [1], in assay [2], in assay [3] and in assay [4] was “inactive” throughout.

As for `c1ccc2[nH]cnc2c1`, the Potency entry in assay [1], in assay [2], in assay [3] and in assay [4] was “inactive” throughout.

Consider `O=C(O)c1cccc(Oc2ccccc2)c1`, for which the Potency entry in assay [1], in assay [2], in assay [3] and in assay [4] was “inactive” in each case.

With `Oc1ccc(CCNCCCCCCNCCc2ccccc2)cc1O`, the Potency is 7.76 µM (active) in assay [1], 27.5 µM (active) in assay [2] and 13.8 µM (active) in assay [3]. In assay [4], the Potency result is “inactive”.

For the compound `CC(=O)CC(=O)Nc1ccccc1`, the Potency result in assay [1], in assay [2], in assay [3] and in assay [4] was “inactive” throughout.

In the case of `CCCc1ccccc1`, the Potency entry in assay [1], in assay [2], in assay [3] and in assay [4] was “inactive” throughout.

Consider `CC(C)CC(=O)O`, for which the Potency entry in assay [1], in assay [2], in assay [3] and in assay [4] was “inactive” in each case.

With `COC(Cc1ccccc1)OC`, the Potency entry in assay [1], in assay [2], in assay [3] and in assay [4] was “inactive” in each case.

Take `CCCC(=O)C(C)=O`: the Potency result in assay [1], in assay [2], in assay [3] and in assay [4] was “inactive” throughout.

Consider `CCCCCCCC/C=C\CCCCCCCC(=O)OC(CO)CO`, for which the Potency result in assay [1], in assay [2], in assay [3] and in assay [4] was “inactive” each time.

Take `COc1cc(Cl)ccc1Cl`: the Potency entry in assay [1], in assay [2], in assay [3] and in assay [4] was “inactive” throughout.

As to `O=c1cc[nH]cc1`, the Potency result in assay [1], in assay [2], in assay [3] and in assay [4] was “inactive” each time.

Regarding `COC[C@H](c1ccc(C(F)(F)F)cc1)N1CCN(C2(C)CCN(C(=O)c3c(C)ncnc3C)CC2)C[C@H]1C`, the Potency result in assay [1], in assay [2], in assay [3] and in assay [4] was “inactive” in each case.

As to `CC1(C)[C@H]2CC[C@]1(C)C(=O)C2`, the Potency result in assay [1], in assay [2], in assay [3] and in assay [4] was “inactive” in each case.

In the case of `ClC/C=C/CCl`, the Potency result in assay [1], in assay [2], in assay [3] and in assay [4] was “inactive” in each case.

As for `c1ccc2n[nH]nc2c1`, the Potency entry in assay [1], in assay [2], in assay [3] and in assay [4] was “inactive” each time.

Turning to `CC1CCCNC1` (stereo not given), the Potency entry in assay [1], in assay [2], in assay [3] and in assay [4] was “inactive” throughout.

As to `C=CC(O)CCCCC` (stereo not given), the Potency result in assay [1], in assay [2], in assay [3] and in assay [4] was “inactive” in each case.

Take `CC(C)COC(=O)c1ccccc1O`: the Potency result in assay [1], in assay [2], in assay [3] and in assay [4] was “inactive” each time.

For the compound `CCCCCCCC(OC)OC`, the Potency result in assay [1], in assay [2], in assay [3] and in assay [4] was “inactive” throughout.

In the case of `Nc1c(Cl)cc(Cl)cc1Cl`, the Potency entry in assay [1], in assay [2], in assay [3] and in assay [4] was “inactive” in each case.
